Assay outcomes: PubChem BioAssay, National Center for Advancing Translational Sciences (NCATS)
Pf growth 48h = P. falciparum growth inhibition at 48 hours (one generation). P. falciparum luciferase growth in erythrocytes, 48 h. Potency, µM (top dose mostly 28.7 µM), hits mostly inhibitors. hit rate 5.9% among 310,000
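In quantitative HTS format, infected erythrocytes bearing luciferase-reporter parasites were treated for a single generation at 37 C. Luminescence after adding detection reagent served as the growth measure.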
NS1 function inh = blocks influenza NS1 protein function | Potency, µM (doses to about 46.1 µM) | AID 2326 | hit rate 0.4% among 270,000; calls by dose curve; note: actives are rising curves; nearly all actives have a fitted effect of over 50% in size
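S. cerevisiae expressing influenza A NS1, grown in glucose, washed, then diluted 1:100 into pH 6.0 -URA galactose medium with 23 nl compound. Growth recovery read as OD600; NS1-free strain serves as control.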
Cycloheximide cs = affects cycloheximide protein synthesis inhibition readout, counter-screen. cell reporter, cycloheximide protein synthesis inhibition counterscreen. max response, %. hit rate 12% among 300,000. AID 2314; in the data active = max response mostly above about 13%, no sharp cut-off; inactive = mostly below about 14%; note: read at 38.3 µM for the half of the compounds with a filed dose
Sm TGR inh = blocks Schistosoma mansoni thioredoxin glutathione reductase; hit rate 3% among 360,000; Potency, µM (series often up to 114 µM), most hits filed as inhibitors; Q962Y6; purified TGR, DTNB reduction, TNB absorbance 405 nm; note: nearly all actives have a fitted effect of over 60% in size
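Kinetic colorimetric format: TGR-catalysed, NADPH-driven DTNB reduction monitored via TNB absorbance. Enzyme dispensed at 20 nM; compound exposure 15 min at room temperature before reaction start.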
Shiga inhibitor = blocks Shiga toxin action in Vero cells. Vero cells, Shiga toxin protein synthesis inhibition reporter. inhibition, % at 38.7 µM. hit rate 9.2% among 290,000; in the data active = inhibition mostly above about 28%, no sharp cut-off; inactive = mostly below about 43%
Pf growth 96h = P. falciparum growth inhibition at 96 hour, primary screen for plastid delayed-death inhibitors | P. falciparum luciferase reporter growth, 96 h | Potency, µM (doses to about 28.7 µM), usual class: inhibitors | hit rate 6.9% among 320,000 | AID 504834
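P. falciparum expressing integrated firefly luciferase grown in erythrocytes (2% hematocrit, 0.05% parasitemia final) with compounds for 96 hours at 37 C, 5% CO2. Growth inhibition read as loss of luminescence after adding luciferase detection reagent.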
A number is an active result. Sampled rows, rich in hits. Any-hit rate of the full collection: about 21%. Unless noted, calls come from the whole dose curve; as a rule, active = well fitted curve in the direction sought with a large enough effect; inconclusive = small, poorly fitted or top-dose-only effect, or another doubt; inactive = no such curve, though single readings can be large; an effect the other way counts as inactive or inconclusive.

Screening C=C1c2ccccc2O[C@H](C(=O)OCC)[C@@H]1C1CCCCC1 (tested in a mixture with another compound) returned Cycloheximide cs inactive and Shiga inhibitor inactive.
For O=C(NO)c1ccc(C(=O)N(C2CCCCC2)C2CCCCC2)cc1 the results were Pf growth 48h 3.3µM, NS1 function inh inactive, Cycloheximide cs inactive, Sm TGR inh inactive, Shiga inhibitor inactive and Pf growth 96h inactive.
`Nc1c(C(=O)Nc2cccc(C(=O)O)c2)sc2nc3c(cc12)CCCC3` gave Pf growth 48h inactive, NS1 function inh inactive, Cycloheximide cs 17.6, Sm TGR inh inactive, Shiga inhibitor inactive and Pf growth 96h inactive.
O=C(Nc1ccc2c(c1)OCO2)Nc1ccc(Br)cn1 was read as Pf growth 48h inactive, NS1 function inh inactive, Cycloheximide cs 37.4, Sm TGR inh inactive and Shiga inhibitor 82.6.
For Cc1ccccc1C1c2[nH]c3ccccc3c2CCN1C(=O)c1ccc(=O)n(C)n1 (centres undefined) the results were Pf growth 48h inconclusive, NS1 function inh inactive, Cycloheximide cs inactive, Sm TGR inh inactive, Shiga inhibitor inactive and Pf growth 96h 13.1µM.
Screening c1ccc(OCCN2CCOCC2)cc1 returned Pf growth 48h inactive, NS1 function inh inactive, Cycloheximide cs inactive, Sm TGR inh inactive, Shiga inhibitor inactive and Pf growth 96h inconclusive.
For COc1cc(C(=O)NCc2cc3ccccc3n2C)cc(OC)c1OC the results were Pf growth 48h inactive, NS1 function inh inactive, Cycloheximide cs inactive, Sm TGR inh inactive and Pf growth 96h inactive.
Screening CCC(=NCc1ccco1)c1c(O)n(-c2ccc(OC)cc2)c(=O)[nH]c1=O returned Pf growth 48h inactive, NS1 function inh inactive, Cycloheximide cs inactive, Sm TGR inh inactive, Shiga inhibitor inactive and Pf growth 96h inactive.
O=C(CCCNS(=O)(=O)c1cccc2nsnc12)NCc1ccccc1 was read as Pf growth 48h inactive, NS1 function inh inactive, Cycloheximide cs inactive, Sm TGR inh inactive, Shiga inhibitor inactive and Pf growth 96h 9.28µM.
For CCOc1ccc(NS(=O)(=O)c2ccc3c4c(cccc24)C(=O)N3)cc1 the results were Sm TGR inh inactive.
C/C(=N\NC(=O)CCc1c[nH]c2ccccc12)c1ccc([N+](=O)[O-])cc1 was read as Pf growth 48h inactive, NS1 function inh inactive, Cycloheximide cs inactive, Sm TGR inh inactive, Shiga inhibitor inactive and Pf growth 96h inactive.
For CCOc1ccc(NC(=O)NCc2ccc3c(c2)OCO3)cc1 the results were Pf growth 48h inactive, NS1 function inh inactive, Cycloheximide cs inactive, Sm TGR inh inactive, Shiga inhibitor inactive and Pf growth 96h inactive.
For Cc1ccc(OCC(=O)OC2=C(C(=O)c3ccccc3)N(C)S(=O)(=O)c3ccccc32)cc1 the results were Sm TGR inh 31.6µM.
`Cc1ccc(OC(=O)CSc2nnc(CNC(=O)c3ccccc3)o2)cc1` gave Sm TGR inh inactive.
For C#CCOCCOCCOCCNc1nc(N2CCN(C(=O)[C@H]([C@@H](C)CC)n3cc([C@@H](N)CO)nn3)CC2)nc(N2CCN(C(=O)[C@H]([C@@H](C)CC)n3cc([C@@H](N)CO)nn3)CC2)n1 the results were Pf growth 48h inactive, NS1 function inh inactive, Cycloheximide cs inactive, Sm TGR inh inactive, Shiga inhibitor inactive and Pf growth 96h inactive.
O=C(O)/C=C/C(=O)NNC(=O)c1cccc(Br)c1 was read as Pf growth 48h inactive, NS1 function inh inactive, Cycloheximide cs 25, Sm TGR inh inconclusive, Shiga inhibitor 39 and Pf growth 96h inactive.
`CCCCCNC(=O)C1CCC(Cn2c(=O)c3sccc3n(CC)c2=O)CC1` (centres undefined) gave Sm TGR inh inactive.
`O=c1c2ccccc2nnn1COc1ccc(Cl)cc1Br` gave Pf growth 48h inactive, Cycloheximide cs 29, Sm TGR inh inactive, Shiga inhibitor inactive and Pf growth 96h inactive.
For Cc1cc(O)c(C=Nc2cccc(Cl)c2)c(=O)o1 the results were Pf growth 48h inactive, NS1 function inh inactive, Cycloheximide cs inactive, Sm TGR inh inactive, Shiga inhibitor inactive and Pf growth 96h inactive.
For Cc1cc(O)c(-c2cc(O)c(C)cc2O)cc1O the results were Pf growth 48h inconclusive, NS1 function inh inactive, Cycloheximide cs 10, Sm TGR inh 1.3µM, Shiga inhibitor inactive and Pf growth 96h inactive.
CC(C)CSC1=NSC2=NC(=O)/C(=C\c3cccs3)C(=N)N12 was read as Pf growth 48h inactive, NS1 function inh inactive, Cycloheximide cs 68, Sm TGR inh inactive, Shiga inhibitor 102 and Pf growth 96h inactive.
For Cc1nn(Cc2ccc(Cl)c(Cl)c2)c(C)c1NC(=O)c1noc2c1CCCCC2 the results were Pf growth 48h inactive, NS1 function inh inactive, Cycloheximide cs inactive, Sm TGR inh inactive, Shiga inhibitor inactive and Pf growth 96h 6.6µM.
Screening COC(=O)c1cc(/C=C/c2ccccc2)on1 returned Pf growth 48h inactive, NS1 function inh inactive, Cycloheximide cs inactive, Sm TGR inh inactive, Shiga inhibitor inactive and Pf growth 96h inactive.
O=C(Nc1ccccc1)c1csc(-c2ccccc2)n1 was read as Pf growth 48h inactive, NS1 function inh inactive, Cycloheximide cs 26, Sm TGR inh inactive, Shiga inhibitor 43 and Pf growth 96h inactive.
For O=C(C[C@H]1C(=O)N(CCc2ccccc2)C[C@@H]1Cc1ccccc1)Nc1ccccc1 the results were Pf growth 48h inconclusive, NS1 function inh inactive, Cycloheximide cs inactive, Sm TGR inh inactive, Shiga inhibitor inactive and Pf growth 96h 10.4µM.
For COC(=O)c1c(-c2ccc(C)cc2)csc1NC(=O)C1CC=CCC1C(=O)O (centres undefined) the results were Pf growth 48h inactive, NS1 function inh inactive, Cycloheximide cs inactive, Sm TGR inh inactive, Shiga inhibitor active and Pf growth 96h inactive.
Cc1cc(C)n(C(=O)Cn2nc(C(F)F)cc2C)n1 was read as Pf growth 48h inactive, NS1 function inh inactive, Cycloheximide cs inactive, Sm TGR inh inactive, Shiga inhibitor inactive and Pf growth 96h inactive.
`Cc1ccc(N2C(=O)C3C(c4ccccc4)N4CCCN4C3(C)C2=O)cc1` (centres undefined) gave Pf growth 48h inconclusive, NS1 function inh inactive, Cycloheximide cs inactive, Sm TGR inh inactive, Shiga inhibitor inactive and Pf growth 96h inconclusive.
`CCc1sc(C(C2C(=O)CC(C)(C)CC2=O)C2C(=O)CC(C)(C)CC2=O)cc1[N+](=O)[O-]` gave Pf growth 48h inactive, NS1 function inh inactive, Cycloheximide cs inactive, Sm TGR inh 3.98µM, Shiga inhibitor inactive and Pf growth 96h inactive.
